# Most compounds without a hit are left out; they make up all but 11% or so of the library.
# Vaccinia Venus: vaccinia inhibition (Venus reporter). Vaccinia virus Venus reporter expression, fluorescence. Potency, µM (top dose mostly 36.5 µM), for the others: top-dose activity change, negative = inhibition, actives largely listed as inhibitors. 330,000 tested, 0.46% active; calls by dose curve; tested in A549 cells; further: on the % scale 0 is the no-effect control and ±100 the full control effect; nearly all actives have a fitted effect of over 30% in size
# Vaccinia mCherry: inhibitors of vaccinia virus infection (mCherry reporter signal); Potency, µM (highest dose often 36.5 µM), for the others: at the top dose activity change, negative = inhibition, usual class: inhibitors; AID 720579; 310,000 tested, 0.63% active; Vaccinia virus mCherry reporter infection, fluorescence; calls by dose curve; tested in A549 cells; further: on the % scale 0 is the no-effect control and ±100 the full control effect; nearly all actives have a fitted effect of over 35% in size
# Pf growth 96h: P. falciparum growth inhibition at 96 hours. P. falciparum luciferase reporter growth, 96 h. Potency, µM (highest dose often 28.7 µM), for the others: top-dose activity change, negative = inhibition, usual class: inhibitors. 320,000 tested, 6.9% active; further: on the % scale 0 is the no-effect control and ±100 the full control effect
#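 Infected RBCs, 2% Hct / 0.05% parasitemia final; luciferase-reporter P. falciparum; cpd 96 h, 37 C, 5% CO2; luciferase detection reagent; luminescence.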
# Pf growth 48h: inhibits P. falciparum growth in the first generation, 48 h. P. falciparum luciferase growth in erythrocytes, 48 h. AID 504832. Potency, µM (series often up to 28.7 µM), inactives show top-dose activity change, negative = inhibition, usual class: inhibitors. 310,000 tested, 5.9% active; further: on the % scale 0 is the no-effect control and ±100 the full control effect
#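 In quantitative HTS format, infected erythrocytes bearing luciferase-reporter parasites were treated for a single generation at 37 C. Luminescence after adding detection reagent served as the growth measure.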
# HCV inhibitor: inhibitors of hepatitis C virus infection; Huh7.5.1 HCVcc-Cre infection, luciferase reporter, 44 h; Potency, µM (highest dose often 41.8 µM), without a hit: top-dose activity change, negative = inhibition, usual class: inhibitors; 340,000 tested, 3.4% active; further: on the % scale 0 is the no-effect control and ±100 the full control effect
#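 Cells (1,000/well) were plated 4 h before compound, then infected with HCVcc-Cre virus (~0.5 moi). After 44 h further culture, infection was read as luciferase luminescence following a 15 min substrate incubation at room temperature.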
# NS1 function inh: influenza NS1 inhibition. AID 2326. 270,000 tested, 0.4% active. Potency, µM (titrated, usually from 46.1 µM), for the others: at the top dose activity, positive = more growth; calls by dose curve; further: actives are rising curves; nearly all actives have a fitted effect of over 50% in size
#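 Growth recovery, yeast-based: influenza A NS1 expressed in S. cerevisiae causes slow growth, and suppressors are detected by OD600. The parent strain without NS1 is used as positive control.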
# Active calls of the source: *; i = inactive; ? = inconclusive; / = no result shown; [ ] = remark or other dose. Unless noted, the call rests on the fitted dose curve; in most records, active means well fitted inhibition curve with a large enough effect; inconclusive means small, poorly fitted or top-dose-only effect, or another doubt; inactive means no such curve, though single readings can be large or run the other way. Potency means the concentration at half of the fitted maximal effect.
SMILES,Vaccinia Venus,Vaccinia mCherry,Pf growth 96h,Pf growth 48h,HCV inhibitor,NS1 function inh
Cc1ccc2c(c1)-c1ncc(C(=O)c3cc(Br)ccc3O)cc1CO2,-8.6%,-5.6%,?,1.65µM*,/,-0.1%
Fc1ccc(CSc2nncn2NCc2ccc3c(c2)OCO3)cc1,-8.2%,i,25.4%,?,-1.6%,-2.6%
Cc1nc(-c2ccc(F)cc2)c(CC(=O)N2CCN(S(=O)(=O)c3ccccc3Br)CC2)s1,-23.5%,-7.0%,8.28µM*,?,/,13.3%
Cc1ccc(-n2c(N)c(C(=O)Nc3c(C)n(C)n(-c4ccccc4)c3=O)c3nc4ccccc4nc32)cc1C,/,/,?,10.4µM*,10.1%,27.0%
Cc1cc(=O)oc2cc(OC(C)C(=O)NC3CCCC3)ccc12 (configuration not stated),-10.0%,-12.1%,?,-10.7%,16.4%,-42.7%
CC1=CC(C)(C)N2C(=O)C3(SCC(=O)N3c3ccc(F)cc3)c3cc(C)cc1c32 (configuration not stated),/,/,4.15µM*,/,?,-11.0%
O=C(O)CN1C(=O)C=CC1=O,-8.0%,-11.0%,/,/,/,/
COc1cc(O)c(C(CCN2CCN(c3ccccc3)CC2)c2ccc3c(c2)OCO3)c(OC)c1 (configuration not stated),-6.2%,-11.7%,0.329µM*,0.828µM*,-13.5%[8.37 µM],-0.8%
CCC(CC)C(=O)N1CC(=O)Nc2ccc(C)cc2C1c1ccccc1 (configuration not stated),/,/,?,?,-4.8%,2.8%
OCC1(Cc2ccccc2C(F)(F)F)CCN(Cc2ccc3c(c2)CCO3)CC1,-12.6%,-8.9%,?,11.7µM*,9.4%,4.8%
CC(=O)c1ccc(N2CCN(c3ncnc4c3c(-c3ccccc3)cn4-c3ccc(Cl)cc3)CC2)cc1,-10.2%,-10.5%,/,/,/,/
Cc1csc(NC(=O)CS(=O)(=O)c2ccccc2)n1,-6.6%,-14.9%,?,20.0%[5.75 µM],1.5%,/
COc1ccc(N(CC(=O)NCCSC2CCCCC2)S(=O)(=O)c2ccccc2)cc1OC,-9.5%,-13.4%,?,13.1µM*,?,7.8%
O=C(CCCN1C(=O)NC2(CCCC2)C1=O)N1CCN(S(=O)(=O)c2ccccc2)CC1,/,/,?,2.5%,15.4%,/
O=C(Nc1ccc(Cl)cc1)C1CCN(C(=O)NC2CCCCC2)CC1,/,/,5.9%,-5.2%,5.9%,10.7%
COc1ccc(C(=O)CSc2nnc(CNc3ccc(C)cc3C)n2Cc2ccco2)cc1,/,/,?,?,6.31µM*,5.9%
C/C(=N\NC(=O)CCCNc1ccc(C)cc1)c1ccccn1,?,11.2µM*,?,?,?,-19.5%
CCOc1ccccc1NC(=O)CN(c1ccc(C)cc1)S(=O)(=O)c1c(C)n[nH]c1C,?,?,/,/,?,-11.0%
COc1ccc(Cl)cc1NC(=O)c1cccc(-n2cnnn2)c1,-18.8%,-17.5%,16.6%,10.1%,10µM*,/
O=C(CSc1nccc(=O)[nH]1)NCc1ccc2c(c1)OCO2,/,/,-12.5%,38.2%,26.2%,-0.8%
COC(C[C@H](O)C[C@H](O)COCc1ccccc1)OC,-4.7%,-6.8%,82.4%,63.3%,-0.2%,1.1%
O=C(NCc1ccccn1)c1ccc(OC2CCN(Cc3ccc(F)cc3F)CC2)cc1,-14.9%,-0.6%,-2.9%,11.7µM*,-29.9%,10.8%
NC(=O)[C@@H]1CC2(CC(c3cccc(NC(=O)COc4ccc(Cl)cc4)c3)=NO2)CN1C(=O)COc1ccc(Cl)cc1 (some centres not stated),?,?,?,?,10µM*,-12.7%
CCOC(=O)C1=C(C)N(C)C(C)=C(C(=O)OCC)C1c1ccccc1,-11.3%,-19.5%,?,5.22µM*,0.3%,-8.0%
Cc1ccn2c(C=O)c(-c3ccc(F)cc3)c(C=O)c2c1,/,/,?,8.8%,11.2µM*,/
SMILES,Vaccinia Venus,Vaccinia mCherry,Pf growth 96h,Pf growth 48h,HCV inhibitor,NS1 function inh
CN1CCN(C(=S)NC(=O)c2cccc([N+](=O)[O-])c2)CC1,/,/,-2.4%,-4.6%,16.0%,1.5%
O=C1CS/C(=N/N=C/c2ccncc2)N1,-15.2%,-14.3%,14.7µM*,?,8.6%,0.7%
Cc1nc2c(C(=O)N3CCOCC3)cnn2c(C)c1Cc1ccc(Cl)cc1,/,/,?,2.6%,13.7%,1.0%
CC1(C)Cc2noc(N)c2C(C)(C)N1OC(=O)c1scc2c1OCCO2,-15.6%,-18.5%,?,-8.3%,-1.2%,0.5%
O=C(Nc1ccccc1)Nc1ccncc1,0.5%,-5.2%,?,?,-2.9%,/
CN(C)CC/C=C1\c2ccccc2COc2ccccc21,-8.4%,-14.5%,?,?,?,-14.6%
CC(C)C(c1nnnn1Cc1ccco1)N1CCN(c2nc3ccccc3s2)CC1 (configuration not stated),-21.5%,-9.5%,/,?,?,-38.1%
O=C(NCc1ccc2c(c1)OCO2)C(=O)NCC1OCCN1S(=O)(=O)c1ccc(Br)cc1 (configuration not stated),-21.2%,-9.1%,?,?,10µM*,17.5%
Fc1cc(F)c(C2SCCN2C(=S)Nc2cccc(C(F)(F)F)c2)c(F)c1 (configuration not stated),-15.7%[7.34 µM],-9.4%[7.34 µM],2.94µM*,?,-18.5%,2.6%
CN(C)c1cccc(C(=O)OC(C(=O)Nc2ccc(Cl)cc2C(F)(F)F)c2ccccc2)c1 (configuration not stated),-19.0%,-4.0%,11.7µM*,?,-16.1%,?
Cc1oc2c(CN3CCCC3)c(O)ccc2c(=O)c1-c1ccc(Br)cc1,-2.4%,-3.4%,?,9.28µM*,-8.2%,-11.3%
CCCc1nc2c(=O)n(C)c(=O)[nH]c2n1CCC,-17.4%,/,10.4µM*,/,20.3%,2.0%
COc1ccccc1N1CCN(S(=O)(=O)c2ccc([N+](=O)[O-])cc2)CC1,1.0%,?,/,/,/,/
CC(=O)Nc1ccc(NC2=Nc3ccccc3N3C2=Nc2c(c(C)nn2-c2ccccc2)C3c2ccccc2)cc1 (configuration not stated),?,?,?,0.928µM*,0.6%,11.4%
S=C(NCCSCc1ccc(Cl)cc1)Nc1ccccc1,-26.2%,-28.9%,?,?,-2.4%,-176.2%
Cc1ccc(-c2nc(CS(=O)CC(=O)NCc3ccc(Cl)cc3)c(C)o2)cc1 (configuration not stated),-20.5%,i,8.3%,/,11.2µM*,?
COc1cc(NC(=O)NS(=O)(=O)c2ccc(C)cc2)cc(OC)c1,/,/,-22.4%,/,13.5%,1µM*
S=C1NC2=C(CCC/C2=C\c2ccccc2)C(c2ccccc2)N1 (configuration not stated),3.2%,i,?,-22.4%,?,17.9%
CC1COc2ccccc2N1S(=O)(=O)c1ccc(Cl)cc1 (configuration not stated),-19.7%,?,?,10.4µM*,-6.8%,/
CCCCC(=O)Nc1nnc(-c2ccc(OC)cc2)s1,-17.4%,/,25.7%,80.9%,2.7%,-1.1%
COc1cc(NS(=O)(=O)c2c(C(=O)N3CCCCC3)c(C)n(C)c2C)cc(OC)c1OC,-9.2%,-7.7%,/,/,/,/
Cc1ccc2c(Cl)cc(Cl)c(OCC(=O)Nc3cc(S(=O)(=O)N(C)C)ccc3C)c2n1,-27.8%,-19.2%,11.7µM*,?,2.51µM*,?
Cc1ccc(C)c(S(=O)(=O)N2CCCOC2CNC(=O)C(=O)NCCc2ccco2)c1 (configuration not stated),-21.1%,-29.9%,13.1µM*,-5.3%,0.2%,0.5%
CC(C)C[C@H]1CNC(=S)N1C[C@H]1CCCN1C[C@H](CC(C)C)N1C[C@H](Cc2ccc(O)cc2)N(CC2CCCCCC2)C1=S,-10.3%,6.7%,/,/,/,/
COC(=O)C1SCCN1S(=O)(=O)c1ccc(Cl)cc1 (configuration not stated),-4.4%,-9.9%,/,/,0.1%,/
O=C(Nc1ccncc1)c1cc(S(=O)(=O)N2CCCCC2)ccc1Cl,-10.0%,-23.4%,-14.1%,?,-18.7%,/
COc1ccc(C)cc1NC(=O)c1nnn(Cc2cccc(Br)c2)c1N,-17.4%,-4.4%,/,/,/,/
